Compounds with a hit are over-represented: about 2.4% of the library has one in this group of screens.
Cruzain Triton – inhibitors of Trypanosoma cruzi cruzain with detergent; purified cruzain, Z-FR-AMC fluorescence, 0.01% Triton; Potency, µM, usual class: inhibitors; 0.43% of 200,000 active; P25779; AID 1478; further: nearly all actives have a fitted effect of over 40% in size
Target sequence (P25779 123-467 limits assumed): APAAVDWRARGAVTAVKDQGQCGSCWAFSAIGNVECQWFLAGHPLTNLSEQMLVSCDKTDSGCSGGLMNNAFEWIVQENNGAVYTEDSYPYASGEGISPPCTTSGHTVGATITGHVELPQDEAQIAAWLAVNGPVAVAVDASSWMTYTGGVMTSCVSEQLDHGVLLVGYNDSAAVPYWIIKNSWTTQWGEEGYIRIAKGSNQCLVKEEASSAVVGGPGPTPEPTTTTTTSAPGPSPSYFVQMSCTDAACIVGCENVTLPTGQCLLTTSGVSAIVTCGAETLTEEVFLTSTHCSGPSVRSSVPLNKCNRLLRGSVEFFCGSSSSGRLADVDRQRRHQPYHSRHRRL
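Purified cruzain (1.5 nM final) was preincubated with compounds for 15 min at room temperature in 100 mM sodium acetate pH 5.5, 5 mM DTT, 0.01% Triton X-100. Reaction started with 2 uM Z-FR-AMC; AMC fluorescence change over 60 s gave activity.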
Cruzain noTriton – blocks cruzain activity in detergent-free assay | purified cruzain, Z-FR-AMC fluorescence, no detergent | Potency, µM, most hits filed as inhibitors | 2.3% of 200,000 active | AID 1476; further: nearly all actives have a fitted effect of over 40% in size
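Purified cruzain at 1.5 nM, pre-incubated 15 min with compound at room temperature in 100 mM sodium acetate pH 5.5, 5 mM DTT, 0.00005% Triton X-100. Reaction started with 2 uM Z-FR-AMC; AMC fluorescence increase over 60 s gives rate.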
Numbers stand for hits; . = inactive; ? = inconclusive. The call rests on the fitted dose curve; in most records, active means well fitted curve in the direction sought with a large enough effect; inconclusive means small, poorly fitted or top-dose-only effect, or another doubt; inactive means no such curve, though single readings can be large; an effect the other way counts as inactive or inconclusive.

SMILES | Cruzain Triton | Cruzain noTriton
N#C/C(C(=O)NCCc1ccccc1)=C1/N=C(NC(=O)c2cccs2)c2ccccc21 | . | 4µM
COc1ccc(/C=C/c2nc3cc(-c4ccccc4)ccc3o2)cc1O | . | .
CC(=O)Nc1ccc(S(=O)(=O)N(C)c2ccccc2)cc1 | . | .
COc1ccccc1C(=O)Nc1ccccc1SCc1cc(=O)c2ccccc2[nH]1 | . | .
CC1(C)Cc2c(C#N)c(SCC(=O)c3ccccc3)nc(N3CCOCC3)c2CS1 | . | 25.1µM
Cc1c(N=C2NC(=O)/C(=C/c3cccc([N+](=O)[O-])c3)S2)c(=O)n(-c2ccccc2)n1C | . | .
Cc1ccc2nc(/C(C#N)=C\c3ccc(Oc4ccc(C(F)(F)F)cc4[N+](=O)[O-])cc3)[nH]c2c1 | . | 7.9µM
O=C(Cn1c(=O)c2ccccc2n(CC(=O)Nc2ccccc2F)c1=O)NCCc1ccccc1 | . | .
Cc1cccnc1Nc1nc(-c2ccc(O)cc2)cs1 | . | .
C[C@H](NC(=O)OC(C)(C)C)c1nnc(SCc2c(F)cccc2Cl)o1 | . | .
O=C(Nc1ccc(F)cc1Cl)C1Cc2ccccc2N1C(=O)c1ccccc1 (configuration not stated) | . | .
CC(C)c1nn2c(=O)cc(COC(=O)c3ccc(NC(=O)c4cccs4)cc3)nc2s1 | . | .
CC(C)(C)OC(=O)N[C@@H](Cc1ccccc1)c1nnc(S(=O)(=O)Cc2cccc(F)c2)o1 | 13µM | 20µM
Cc1cccc(N2CCN(C(c3ccc(F)cc3)c3nnc(-c4ccccc4)o3)CC2)c1C (configuration not stated) | . | ?
Cc1ccc(-n2ncc(C(=O)NCCCN3CCc4ccccc4C3)c2C2CCN(C(=O)OC(C)(C)C)CC2)cc1C | . | .
C=CCn1c(SCC(=O)Nc2ccccc2)nc2scc(-c3cccs3)c2c1=O | . | 25µM
O=C(c1cccc([N+](=O)[O-])c1)N1CCN(c2ccc(Cl)cc2)CC1 | . | .
O=C(NC1CCCC1)c1ccc2nc[nH]c2c1 | . | .
CCOc1ccc(NC(=O)c2ccc(CN3C(=O)C(C)=C(c4ccc(C)cc4)S3(=O)=O)cc2)cc1 | . | .
O=C(/C=C/c1ccc2c(c1)OCO2)Nc1nc(-c2ccc(F)cc2F)cs1 | . | 7.9µM
COc1cccc(CNC(=O)CN2C(=O)COc3ccc(S(=O)(=O)Nc4ccccc4)cc32)c1 | . | .
O=C(Cc1csc(Nc2nc(=S)[nH]c3ccccc23)n1)NCc1ccccc1Cl | . | ?
Cc1ccc(NC(=O)Nc2nnc(SCC(=O)N(C(C)C)C(C)C)s2)cc1 | . | .
CC/C(=N/Nc1ccccc1Cl)c1cnnc(-c2ccccc2)n1 | . | .
COc1ccc(NC(=O)N2CCN(S(=O)(=O)c3ccc4c(ccn4C)c3)CC2)c(OC)c1 | . | .
SMILES | Cruzain Triton | Cruzain noTriton
CCCOc1cccc(C2c3c(-c4ccccc4O)n[nH]c3C(=O)N2Cc2ccco2)c1 (configuration not stated) | . | ?
O=C(N/N=C\C=C\c1ccco1)c1cc(-c2ccc3ccccc3c2)n[nH]1 | . | 16µM
Cc1ccc(Cl)cc1NC(=O)C(Cc1ccccc1)NS(=O)(=O)c1cccc2nsnc12 (configuration not stated) | . | 25µM
CCCCCOc1ccc(N2C(=O)CC(N(O)c3ccccc3)C2=O)cc1 (configuration not stated) | . | 25.1µM
Cc1cc(-n2c(C)nc3ccccc3c2=O)ccc1NC(=O)c1cccc([N+](=O)[O-])c1 | . | .
CCOC(=O)c1ccc(NS(=O)(=O)c2ccc3[nH]c4c(c3c2)CCCCC4)cc1 | . | ?
O=C(/C=C/c1ccc(Cl)c([N+](=O)[O-])c1)Nc1ccc(N2CCCC2)c(Cl)c1 | . | 20µM
O=C(NNC(=O)c1cc2cc3ccccc3nc2s1)c1cccc(C(F)(F)F)c1 | . | 25µM
Fc1ccc(-c2noc3ncnc(N4CCCCC4)c23)cc1 | . | .
COCCN1CN=C(Nc2nc(C)c3ccc(C)cc3n2)NC1 | . | .
COc1ccc(S(=O)(=O)N(CCc2ccccc2)CC(=O)NCc2ccc(C)cc2)cc1 | . | .
Cc1c(C(=O)O)oc2c1-c1nn(Cc3ccccc3Cl)cc1CC2 | . | .
CCS(=O)(=O)Nc1ccc(-c2cn3c(C)csc3n2)cc1 | . | .
O=C(O)c1ccc(NC(=O)c2cc3ccccc3o2)cc1 | . | .
CN(Cc1ccccc1)S(=O)(=O)c1nnc(NC(=O)c2ccccc2Cl)s1 | . | .
Cn1c(=O)c(C(=O)COC(=O)c2cc(-c3ccccc3)nc3ccccc23)c(N)n(Cc2ccccc2)c1=O | . | 10µM
CC(C)NC(=O)C1CCN(C(=O)N2CC(C)Oc3ccccc32)CC1 (configuration not stated) | . | .
COc1ccc(N2CSC3=C(C#N)C(c4cc(OC)ccc4OC)CC(=O)N3C2)c(OC)c1 (configuration not stated) | . | .
CCc1nc2cccnc2n1-c1ccc(CC(=O)Nc2cccc(C)c2C)cc1 | 15.8µM | .
CC(=O)c1cccc(NC(=O)C(C)n2c(=O)cc(-c3ccccc3)c3c(C)nn(C)c32)c1 (configuration not stated) | . | .
CCc1c(C)sc(NC(=O)CSc2nc3c(c(C(F)(F)F)n2)CCc2ccccc2-3)c1C#N | . | 3.98µM
CC(=O)c1c(N2CCCC2)[nH]c(-c2ccccc2)nc1=S | . | .
COC(=O)COc1cccc(NC(=O)c2ccc(C)cc2)c1 | . | .
O=C(N/N=C/C=C\c1ccccc1[N+](=O)[O-])c1cc(-c2ccc3ccccc3c2)n[nH]1 | . | 7.94µM
COc1ccc(C(=O)Nc2ccc(-c3cc4ccccc4oc3=O)c(C)c2)cc1OC | . | ?
SMILES | Cruzain Triton | Cruzain noTriton
O=C(/C=C/c1ccccc1Cl)NC(=S)Nc1ccccc1C(=O)NC1CCCCC1 | . | 4µM
Cc1ccc(-c2nc(N)n(S(C)(=O)=O)n2)cc1 | . | .
N#Cc1cc2ccccc2nc1SCC(=O)Nc1ccc(S(=O)(=O)N2CCCC2)cc1 | . | ?
Cc1cccc(NC(=O)Nc2nnc(N(C)Cc3ccccc3)s2)c1 | . | .
CC(C)C(C(=O)Nc1nccs1)c1ccccc1 (configuration not stated) | . | .
COc1ccc(C(=O)Nc2nc3c(s2)CCc2cc(OC)ccc2-3)cc1 | . | .
Cc1ccc(-c2nc3n(n2)C(c2ccccc2Cl)C=C(c2ccc(Cl)cc2)N3)cc1 (configuration not stated) | . | .
O=C(CCn1c(=O)c2sccc2n(Cc2ccccc2F)c1=O)NCc1ccc2c(c1)OCO2 | . | .
Cc1ccc(-n2nc3c(c2NC(=O)/C=C\c2ccc4c(c2)OCO4)CSC3)cc1 | . | 32µM
O=C(Nc1nnc(-c2ccccc2SCc2ccccc2)s1)Nc1ccccc1F | . | 3.2µM
Cc1cccc(C(=O)Nc2ccc3nc(SCC(=O)N4CCc5ccccc54)sc3c2)c1 | . | ?
Cn1nc(-c2ccc(OCC(=O)Nc3ccc(Cl)cc3)cc2)c2ccccc2c1=O | . | .
Cc1nn2cc(-c3ccc(Cl)cc3)nc2s1 | . | ?
O=C(COC(=O)c1ccc(Cl)c(S(=O)(=O)N2CCc3ccccc3C2)c1)Nc1ncc(Cl)cc1Cl | . | 20µM
CCOC(=O)Cn1c(C2CC(=O)N(c3ccc(C)cc3)C2)nc2ccccc21 (configuration not stated) | . | .
N#Cc1ccccc1CN1C(=O)c2ccccc2Sc2ccc(C(=O)OCc3ccco3)cc21 | . | 25.1µM
CN1C(=O)/C(=N/OC(=O)c2ccccc2)c2ccccc21 | 4.5µM | 6.3µM
CCC(C)NC(=O)C1CCC(CNS(=O)(=O)c2ccc(Cl)cc2)CC1 (configuration not stated) | . | .
CCOc1ccc2nc(NC3=NC(C)(C)C=C(C)N3)nc(C)c2c1 | 28.2µM | 15.8µM
O=S(=O)(Nc1nc2ccccc2nc1N1CCc2ccccc2C1)c1ccc(Br)cc1 | . | 7.9µM
Cc1ccc(CN(Cc2ccco2)C(=O)COc2ccc(Cl)cc2)o1 | . | .
COc1cc(NC(=O)c2cc(Cl)ccc2Cl)ccc1-c1cc2ccccc2oc1=O | . | 20µM
